Hit rate of the full screen: of about 360,000 compounds, about 11,000 (3.1%) were called active. Roughly 4% stayed inconclusive and do not appear here. Calls follow the shape of the dose curve; as a rule, active = well fitted inhibition curve with a large enough effect; inconclusive = small, poorly fitted or top-dose-only effect; inactive = no such curve, though single readings can be large or run the other way. The full list was thinned out, with actives kept by preference.
target: Schistosoma mansoni thioredoxin glutathione reductase (TGR) (UniProt Q962Y6); assay: qHTS Assay for the Inhibitors of Schistosoma Mansoni Peroxiredoxins; conditions: purified TGR, DTNB reduction, TNB absorbance 405 nm; series mostly up to 114 µM; activity change, negative = inhibition: at the top concentration; also: nearly all actives have a fitted effect of over 60% in size
Method in brief: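 Kinetic colorimetric format: TGR-catalysed, NADPH-driven DTNB reduction monitored via TNB absorbance. Enzyme dispensed at 20 nM; compound exposure 15 min at room temperature before reaction start.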
% is scaled to controls: 0 for no effect and ±100 for the full control effect; potency is read from the fitted curve at half-maximal effect.

SMILES	activity change, negative = inhibition	Potency
CCn1c(SCC(=O)Nc2cc(C)c(Cl)cc2OC)nnc1-c1ccco1	-27.1% (inactive)	
COc1ccccc1NC(=O)CSc1nnc(-c2ccoc2C)n1CCc1ccccc1	2.47% (inactive)	
CCOc1ccc(CNC(=O)C2CCCN(S(=O)(=O)N(CC)c3ccc(OCC)cc3)C2)cc1 (stereo not given)	-9.5% (inactive)	
O=C(CSc1ccc(-c2ccccn2)nn1)Nc1ccccc1	1.31% (inactive)	
Cc1ccc(C(C(=O)NCc2ccco2)N(CC2CCCO2)C(=O)Cn2nnc3ccccc32)cc1 (stereo not given)	-9.71% (inactive)	
O=C1c2ccccc2C(=O)N1CCOc1ccc(F)cc1	0% (inactive)	
O=c1cc(CO)oc(C(Nc2cccc([N+](=O)[O-])c2)c2ccccn2)c1O (stereo not given)		50.1 µM (active)
COCCN1C(=O)C(=O)/C(=C(/O)c2ccc(S(=O)(=O)N3CCOCC3)cc2)C1c1ccc(OC)c(OC)c1 (stereo not given)	-3.05% (inactive)	
Cc1oc2ncnc(N3CCCCC3)c2c1C(=O)N1CCN(c2cccc(Cl)c2)CC1	14.5% (inactive)	
CCCCCn1c(CCNC(=O)c2ccc(F)cc2)nc2ccccc21	0.666% (inactive)	
Cc1ccc(C(=O)Cn2cc([N+](=O)[O-])nc2C)cc1	-5.61% (inactive)	
O=C(NNC1CC(=O)N(c2cccc(Cl)c2)C1=O)c1cccnc1 (stereo not given)	-28% (inactive)	
O=C1C(=O)N(CCN2CCOCC2)C(c2ccccn2)/C1=C(/O)c1ccc(Cl)cc1 (stereo not given)		20 µM (active)
COC(=O)c1ccccc1NC(=S)NC(=O)c1ccccc1F		22.4 µM (active)
CCCSc1ncc(Cl)c(C(=O)Nc2sc3c(c2C(=O)NCCOC)CCCC3)n1	-1.84% (inactive)	
CC(=O)Nc1ccc(N2C(=O)C3C4C=CC(CC4)C3C2=O)cc1 (stereo not given)	-9.16% (inactive)	
O=C(NCc1ccco1)c1cccn2c(=O)c3c4c(sc3nc12)CCCC4		12.6 µM (active)
Cc1cc(S(=O)(=O)Nc2ccc(C(=O)NCC(c3ccco3)N3CCCC3)cc2)ccc1F (stereo not given)	-8.98% (inactive)	
Cc1cc(SCc2c(F)cccc2Cl)nc(=O)[nH]1	3.88% (inactive)	
CC(C)(C)c1cc(CN2CCN(CCC#N)CC2)cc(C(C)(C)C)c1O		2.24 µM (active)
CC(=O)Nc1ccc(NC(=O)CCCc2nc(-c3ccc(C(C)(C)C)cc3)no2)cc1	0.679% (inactive)	
COc1ccc(Cl)cc1NC(=O)CCC(=O)c1ccc(C)cc1	3.91% (inactive)	
Cc1ccc(NC(=O)C2CCN(S(=O)(=O)c3cc(-c4noc(C)n4)ccc3C)CC2)c(C)c1	12.2% (inactive)	
CCn1c(C)c(C)c2cc(C(=O)NCCc3cc(OC)ccc3OC)ccc21	5.8% (inactive)	
COC(=O)c1cc(S(=O)(=O)N2CCN(c3cc(Cl)ccc3C)CC2)c[nH]1	2.69% (inactive)	

SMILES	activity change, negative = inhibition	Potency
CCOC(=O)c1cc2c(=O)n3ccccc3nc2n(CCCOC)c1=NC(=O)C(C)(C)Oc1ccc(Cl)cc1	9.19% (inactive)	
O=C(C1COc2ccccc2O1)N(Cc1cccnc1)c1nc2c(F)cc(F)cc2s1 (stereo not given)	-3.03% (inactive)	
COc1ccc(NC(=O)N2CCCn3nc(C)cc32)cc1OC	-2.23% (inactive)	
COc1ccc(OC)c(CNC(=O)c2c3c(nc4ccccc24)C(=O)N(C2CCCCC2)C3)c1	4.02% (inactive)	
O=C(CC(c1cccs1)N1Cc2ccccc2C1=O)Nc1ccc(F)cc1F (stereo not given)	-8.15% (inactive)	
O=C(Cc1ccc(Cl)cc1)NC(=S)Nc1ccccc1O	-7.71% (inactive)	
O=C1CC(Sc2ncn[nH]2)C(=O)N1c1ccccc1 (stereo not given)		0.501 µM (active)
COc1ccc(/C=C/C(=O)c2cc(Br)ccc(=O)c2O)cc1		15.8 µM (active)
CC(C)(C)Nc1c(-c2cccs2)nc2ccccn12		50.1 µM (active)
COc1cc(OC)cc(C(=O)Nc2ccc3nc(Nc4cccc(C(F)(F)F)c4)cc(C)c3c2)c1	6.99% (inactive)	
CCOc1ccc(CNC(=O)CCc2c(C)nn(-c3ccc(N4CCCCC4)nn3)c2C)cc1	-3.22% (inactive)	
O=c1cc(CCl)nc2scc(-c3ccccc3)n12		17.8 µM (active)
CN1C(=O)CC(N2CCN(c3ccccn3)CC2)C1=O (stereo not given)	1.89% (inactive)	
CSc1nnc(NC(=O)c2nc(S(=O)(=O)Cc3ccc(C)cc3)ncc2Cl)s1		3.16 µM (active)
Cc1c(NC(=O)CCCOc2ccccc2)cccc1[N+](=O)[O-]	-7.24% (inactive)	
CCSc1nc(C)c(CCOc2cccc(C)c2)c(=O)[nH]1	-7.91% (inactive)	
Cc1ccc(N2C(=O)CC(Sc3ncn[nH]3)C2=O)cc1 (stereo not given)		0.447 µM (active)
O=C(CSc1nc(Nc2ccc(F)c(F)c2)c2ccccc2n1)c1ccc(Cl)cc1	-0.95% (inactive)	
Cc1onc(C(=O)Nc2ccc3c(c2)OCO3)c1[N+](=O)[O-]	-12.1% (inactive)	
Cc1ccc(-c2ccc(CCC(=O)O)n2-c2ccc(C(N)=O)cc2)cc1		12.6 µM (active)
O=S(=O)(NCC(c1ccco1)N1CCOCC1)c1cc(F)ccc1F (stereo not given)	-10% (inactive)	
CCOC(=O)c1ccc(COC(=O)CCc2nc(-c3ccccc3)c(-c3ccccc3)o2)cc1	2.19% (inactive)	
CCc1cccc(NC(=O)c2cc(-c3ccccc3)n[nH]2)c1	-7.19% (inactive)	
COc1ccc(S(=O)(=O)N(CC(=O)NCc2ccco2)c2ccc(F)cc2)cc1	-7.27% (inactive)	
Cc1cc(C)cc(NC(=O)Cc2csc(C)n2)c1	8.94% (inactive)	

SMILES	activity change, negative = inhibition	Potency
COc1cc(-c2noc(-c3ccc(N4CCCC4)c([N+](=O)[O-])c3)n2)cc(OC)c1OC	-30% (inactive)	
CCOC(=O)c1ccccc1NC(=S)N1CCC(C(N)=O)CC1	3.23% (inactive)	
O=C(CCc1cn(Cc2ccc(F)cc2)c2ccccc12)NC1CCCCC1	2.87% (inactive)	
CC(=O)N(CN1C(=O)C2CC=CCC2C1=O)c1cccc(Cl)c1 (stereo not given)	-19.7% (inactive)	
CC(C)(C)c1ccc(C(=O)Nc2ccc3c(c2)CCCN3C(=O)c2cccs2)cc1	-3.61% (inactive)	
Cc1cc(C(=O)NC2CCCc3c2cnn3-c2cccc(C)c2C)c(C)o1 (stereo not given)		35.5 µM (active)
COc1ccc(-c2cc(C(F)(F)F)nc(S(C)(=O)=O)n2)cc1OC		31.6 µM (active)
O=C(Nc1ccccc1N1CCOCC1)c1ccncc1	-6.43% (inactive)	
O=C(NN1C(=O)C2C3C=CC(C3)C2C1=O)c1ccco1 (stereo not given)	-12.2% (inactive)	
COc1cccc(C(=O)N(Cc2cccc(Cl)c2)Cc2ccco2)c1	8.76% (inactive)	
CSc1nc(-c2ccc(F)cc2)nc2c1Cc1c(CO)cnc(C)c1O2	-3.94% (inactive)	
CCN(CC)CCN1C(=O)C(=O)/C(=C(/O)c2ccc(OC)c(OC)c2)C1c1ccccn1 (stereo not given)	11.8% (inactive)	
Cc1ccccc1-n1nc(C)c2cc(C(=O)NC3CC3)sc21	-24.8% (inactive)	
O=C(c1cc(-c2ccc(Cl)s2)nc2ccccc12)N1CCOCC1	-7.38% (inactive)	
Cc1ccc(N2C(=O)C3C(c4ccccc4)(C2=O)C3(c2ccccc2)c2ccccc2)cc1 (stereo not given)	4.1% (inactive)	
CN1CCN(S(=O)(=O)c2ccc(N3CCN(c4ccccc4O)CC3)c([N+](=O)[O-])c2)CC1	-15.4% (inactive)	
O=[N+]([O-])c1cc(-c2nc(-c3ccccc3)no2)ccc1NCc1ccco1	9.25% (inactive)	
O=C(NC(=S)Nc1ccc(Cl)c(C(=O)O)c1)c1cncc(Br)c1		12.6 µM (active)
COc1cc(Cl)c(C)cc1NC(=O)CCc1nc2cccnc2n1Cc1cccs1	-18.2% (inactive)	
Oc1ccc(-c2nc3ccc(Cl)cn3c2Nc2ccc3c(c2)OCO3)cc1	-0.513% (inactive)	
CCCCS(=O)(=O)c1oc(-c2cccs2)nc1S(=O)(=O)c1ccccc1		0.501 µM (active)
Cc1csc2nc(COc3ccc(NC(=O)COc4ccccc4)cc3)cc(=O)n12	5.27% (inactive)	
O=C(c1ccc(Cl)s1)N(Cc1nnc(-c2ccccc2Cl)o1)C1CC1	-7.47% (inactive)	
CCc1ccc(NC(=O)CSc2nc3c([nH]c4ccccc43)c(=O)n2-c2cccc(OC)c2)cc1	7.94% (inactive)	
CCOc1ccc(OCC)c(NC(=O)CN(c2ccc(C)cc2)S(=O)(=O)c2c(C)n[nH]c2C)c1	10.6% (inactive)	

SMILES	activity change, negative = inhibition	Potency
Cc1csc2nc(COC(=O)c3ccccc3NC(=O)c3ccccc3Cl)cc(=O)n12	1.82% (inactive)	
O=C(CCc1nc(CN2CCN(S(=O)(=O)c3ccc(Cl)cc3)CC2)no1)N1CCCCC1	-8.24% (inactive)	
O=C(Cc1ccccc1)NNC1CC(=O)N(c2ccc(Br)cc2)C1=O (stereo not given)	-13.2% (inactive)	
Cc1nnc(SCC(=O)N2CCOCC2)[nH]c1=O	-0.867% (inactive)	
CCOc1ccccc1CNCc1c(C(=O)O)c(C)n(Cc2ccc(C)cc2)c1C	-3.22% (inactive)	
Cc1ccc2nc(SCC(=O)N3CC(C)OC(C)C3)nc(=O)n2c1 (stereo not given)	8.41% (inactive)	
CC(C)C(=O)NC(=S)Nc1ccccc1F	-28.6% (inactive)	
CCCCC(CC)CNC(=O)C(=O)C1C(=O)Nc2ccccc21 (stereo not given)	1.5% (inactive)	
O=C(CSc1nccn1C1CCCC1)Nc1cc(C(F)(F)F)ccc1Cl	6.6% (inactive)	
CCCN(CCC)CCCNC(=O)Cn1ncc2c3ccccc3n(Cc3ccccc3)c2c1=O	-2.18% (inactive)	
COC(=O)c1cc(C)sc1NC(=O)CC1Nc2ccccc2NC1=O (stereo not given)	-27.8% (inactive)	
O=C1C2C3C=CC(C4CC34)C2C(=O)N1/N=C/c1ccc(-c2ccccc2[N+](=O)[O-])o1 (stereo not given)	-5.26% (inactive)	
CCOC(=O)c1ccc(NC(=O)CCS(=O)(=O)c2ccc3c(c2)oc(=O)n3C)cc1	8.54% (inactive)	
Cc1cc(C)nc(NS(=O)(=O)c2ccc(NC(=O)c3cc(=O)c4ccc(C)c(C)c4o3)cc2)n1	8.3% (inactive)	
C=CCOc1cccc(C2C(C(=O)c3ccc(C)o3)=C(O)C(=O)N2c2nnc(C)s2)c1 (stereo not given)		28.2 µM (active)
CCN(CC)S(=O)(=O)c1nnc(NC(=O)COc2ccccc2Cl)s1	9.78% (inactive)	
Cc1cc(=O)[nH]c(N/N=C/c2ccc3c(c2)OCCO3)n1		39.8 µM (active)
O=C(O)c1ccc(S(=O)(=O)N2CCC(Cc3ccccc3)CC2)cc1	5.48% (inactive)	
CC(C)c1c(O)nc(SCCOc2ccc(Cl)cc2)[nH]c1=O	0.293% (inactive)	
Cc1nnsc1S(=O)(=O)Cc1ccccc1Cl	-2.4% (inactive)	
COc1cccc(N2C(=O)CN(Cc3ccccc3)C2=S)c1	-29.4% (inactive)	
Oc1c(Cl)cc(Cl)cc1/C=N/c1ncn[nH]1		20 µM (active)
Cc1ccc(NC(=O)c2oc3ccccc3c2NC(=O)Cc2cccs2)cc1	-1.38% (inactive)	
N#Cc1cccc(CN2CCC(=O)N(CCO)CC2)c1	0.227% (inactive)	
CC1CCN(S(=O)(=O)c2ccc3c(c2)N(CC(=O)NCc2ccccc2Cl)C(=O)CO3)CC1	4.2% (inactive)	
